# Tests used:
# Experiment in all cases: DAPPL (digital affinity profiling via proximity ligation, sequencing); 10 mM Tris-HCl pH 7.5, 50 mM NaCl, 1 mM DTT, 4% glycerol, room temperature, 30 min; GST-TFs on glutathione beads, 16-mer random dsDNA library, 0.1% formaldehyde crosslink after washing; high values mean tight binding
# Conditions in all cases: protein: recombinant; tags: N-terminal GST; dsDNA, one strand shown
# ERF = target: T1, ERF (Homo sapiens, UniProt P50548 1-548)
# T1 sequence: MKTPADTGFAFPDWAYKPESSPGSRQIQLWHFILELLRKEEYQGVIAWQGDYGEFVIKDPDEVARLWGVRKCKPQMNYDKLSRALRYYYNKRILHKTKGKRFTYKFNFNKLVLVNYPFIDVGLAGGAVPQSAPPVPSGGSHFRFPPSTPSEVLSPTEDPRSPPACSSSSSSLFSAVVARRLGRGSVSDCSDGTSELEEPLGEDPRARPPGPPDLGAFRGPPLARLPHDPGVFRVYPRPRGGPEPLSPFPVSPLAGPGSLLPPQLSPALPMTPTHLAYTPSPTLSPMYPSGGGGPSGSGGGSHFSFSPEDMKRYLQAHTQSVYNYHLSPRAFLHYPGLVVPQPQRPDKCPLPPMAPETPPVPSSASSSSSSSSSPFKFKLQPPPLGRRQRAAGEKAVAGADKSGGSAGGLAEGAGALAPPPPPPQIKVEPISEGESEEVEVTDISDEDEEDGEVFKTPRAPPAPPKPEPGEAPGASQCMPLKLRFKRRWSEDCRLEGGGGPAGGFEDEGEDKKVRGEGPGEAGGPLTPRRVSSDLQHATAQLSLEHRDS
# In short: (§1)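 Binding signal is given per hexamer as its read frequency for a factor divided by its frequency in the tag-only sample. GST-fused human transcription factors were expressed in yeast, captured on glutathione beads, barcoded with DNA and pooled with that sample, then incubated with 200 nmole of a 16-mer random double-stranded DNA library in Tris/NaCl/DTT/glycerol buffer for 30 min at room temperature. The pools were then washed, crosslinked, proximity-ligated, amplified by PCR and sequenced on an Illumina NextSeq500.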
# ETV3L = target: T2, ETV3L (Homo sapiens, UniProt Q6ZN32 1-361)
# T2 sequence: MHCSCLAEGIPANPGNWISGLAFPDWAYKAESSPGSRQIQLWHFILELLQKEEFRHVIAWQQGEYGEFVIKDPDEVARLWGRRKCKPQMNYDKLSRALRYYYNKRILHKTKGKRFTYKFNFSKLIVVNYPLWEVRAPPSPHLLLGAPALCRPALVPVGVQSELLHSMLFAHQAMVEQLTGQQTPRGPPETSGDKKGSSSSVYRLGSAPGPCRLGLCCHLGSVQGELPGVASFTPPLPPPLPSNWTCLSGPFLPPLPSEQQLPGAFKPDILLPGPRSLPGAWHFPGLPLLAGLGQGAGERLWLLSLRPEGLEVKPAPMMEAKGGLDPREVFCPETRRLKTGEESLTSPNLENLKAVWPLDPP
# In short: as §1
# ETS2 = target: T3, ETS2 (Homo sapiens, UniProt P15036 1-469)
# T3 sequence: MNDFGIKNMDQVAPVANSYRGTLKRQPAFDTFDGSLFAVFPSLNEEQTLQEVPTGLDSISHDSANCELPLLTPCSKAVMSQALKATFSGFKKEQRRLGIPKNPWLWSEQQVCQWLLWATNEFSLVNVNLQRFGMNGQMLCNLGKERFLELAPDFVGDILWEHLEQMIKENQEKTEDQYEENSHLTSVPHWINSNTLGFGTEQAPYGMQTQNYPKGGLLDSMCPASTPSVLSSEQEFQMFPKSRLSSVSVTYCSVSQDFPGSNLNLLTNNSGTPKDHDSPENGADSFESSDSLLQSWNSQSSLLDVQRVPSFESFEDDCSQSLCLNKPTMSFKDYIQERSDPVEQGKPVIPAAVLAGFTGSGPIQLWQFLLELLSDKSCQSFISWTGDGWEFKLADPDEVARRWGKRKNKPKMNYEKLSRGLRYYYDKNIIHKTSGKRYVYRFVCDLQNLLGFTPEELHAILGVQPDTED
# In short: as §1
# SPDEF = target: T4, SPDEF (Homo sapiens, UniProt O95238 1-335)
# T4 sequence: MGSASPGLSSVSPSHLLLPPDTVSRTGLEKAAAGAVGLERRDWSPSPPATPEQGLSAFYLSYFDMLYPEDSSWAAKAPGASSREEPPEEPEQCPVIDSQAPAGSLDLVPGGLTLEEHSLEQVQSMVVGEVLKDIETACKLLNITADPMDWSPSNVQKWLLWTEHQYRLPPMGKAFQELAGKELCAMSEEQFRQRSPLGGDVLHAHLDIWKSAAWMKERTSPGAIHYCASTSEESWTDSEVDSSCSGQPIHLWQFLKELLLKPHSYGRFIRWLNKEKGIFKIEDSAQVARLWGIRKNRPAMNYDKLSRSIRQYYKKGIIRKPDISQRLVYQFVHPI
# In short: as §1
# ETV7 = target: T5, ETV7 (Homo sapiens, UniProt Q9Y603 1-341)
# T5 sequence: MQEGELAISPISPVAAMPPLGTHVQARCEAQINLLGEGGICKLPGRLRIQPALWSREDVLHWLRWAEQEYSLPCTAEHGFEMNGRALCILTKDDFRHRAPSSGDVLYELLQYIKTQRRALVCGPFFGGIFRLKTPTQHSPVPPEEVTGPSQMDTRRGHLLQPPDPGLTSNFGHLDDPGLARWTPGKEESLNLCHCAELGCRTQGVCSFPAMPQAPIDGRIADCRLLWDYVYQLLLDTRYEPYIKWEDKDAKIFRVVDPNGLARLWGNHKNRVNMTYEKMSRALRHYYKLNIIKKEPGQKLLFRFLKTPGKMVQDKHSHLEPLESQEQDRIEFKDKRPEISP
# In short: as §1
# ELF5 = target: T6, ELF5 (Homo sapiens, UniProt Q9UKW6-2 1-255)
# T6 sequence: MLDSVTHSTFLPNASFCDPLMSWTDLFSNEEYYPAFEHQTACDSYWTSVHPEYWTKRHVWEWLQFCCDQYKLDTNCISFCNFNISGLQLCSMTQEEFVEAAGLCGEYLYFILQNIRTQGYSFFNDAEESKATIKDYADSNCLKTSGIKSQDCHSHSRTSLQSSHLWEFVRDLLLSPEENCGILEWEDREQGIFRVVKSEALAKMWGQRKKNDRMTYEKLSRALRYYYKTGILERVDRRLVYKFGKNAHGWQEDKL
# In short: as §1
# ETV3 = target: T7, ETV3 (Homo sapiens, UniProt P41162-2 1-143)
# T7 sequence: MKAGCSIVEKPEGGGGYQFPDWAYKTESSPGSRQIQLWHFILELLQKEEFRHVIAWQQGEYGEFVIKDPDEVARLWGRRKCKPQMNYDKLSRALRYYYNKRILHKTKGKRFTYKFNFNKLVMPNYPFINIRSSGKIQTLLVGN
# In short: as §1
# ETV6 = ETV6 (Homo sapiens, UniProt P41212 1-452)
# Sequence of ETV6 (P41212 whole entry): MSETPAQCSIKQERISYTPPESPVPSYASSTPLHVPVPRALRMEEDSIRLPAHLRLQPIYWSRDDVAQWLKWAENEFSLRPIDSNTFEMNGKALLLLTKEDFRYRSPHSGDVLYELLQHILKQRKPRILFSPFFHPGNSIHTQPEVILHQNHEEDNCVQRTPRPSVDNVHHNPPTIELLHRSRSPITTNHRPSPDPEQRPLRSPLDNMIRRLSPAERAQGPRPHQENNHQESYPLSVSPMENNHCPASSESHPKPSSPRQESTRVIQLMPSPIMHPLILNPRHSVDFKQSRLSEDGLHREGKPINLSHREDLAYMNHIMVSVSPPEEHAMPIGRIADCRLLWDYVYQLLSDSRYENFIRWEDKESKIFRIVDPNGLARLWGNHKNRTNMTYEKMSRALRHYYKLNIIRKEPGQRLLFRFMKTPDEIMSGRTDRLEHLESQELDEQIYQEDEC
# In short: as §1
Sequence,binding signal (ERF),binding signal (ETV3L),binding signal (ETS2),binding signal (SPDEF),binding signal (ETV7),binding signal (ELF5),binding signal (ETV3),binding signal (ETV6)
TAATCA,"1.09 fold enrichment (6-mer frequency, TF over GST control)","1.12 fold enrichment (6-mer frequency, TF over GST control)","1.14 fold enrichment (6-mer frequency, TF over GST control)","1.11 fold enrichment (6-mer frequency, TF over GST control)","1.1 fold enrichment (6-mer frequency, TF over GST control)","1.08 fold enrichment (6-mer frequency, TF over GST control)","1.15 fold enrichment (6-mer frequency, TF over GST control)","1.18 fold enrichment (6-mer frequency, TF over GST control)"
CCTTTT,"1.65 fold enrichment (6-mer frequency, TF over GST control)","1.69 fold enrichment (6-mer frequency, TF over GST control)","1.46 fold enrichment (6-mer frequency, TF over GST control)","1.55 fold enrichment (6-mer frequency, TF over GST control)","1.53 fold enrichment (6-mer frequency, TF over GST control)","1.61 fold enrichment (6-mer frequency, TF over GST control)","1.55 fold enrichment (6-mer frequency, TF over GST control)","1.67 fold enrichment (6-mer frequency, TF over GST control)"
CTCGTT,"1.4 fold enrichment (6-mer frequency, TF over GST control)","1.43 fold enrichment (6-mer frequency, TF over GST control)","1.27 fold enrichment (6-mer frequency, TF over GST control)","1.27 fold enrichment (6-mer frequency, TF over GST control)","1.37 fold enrichment (6-mer frequency, TF over GST control)","1.44 fold enrichment (6-mer frequency, TF over GST control)","1.25 fold enrichment (6-mer frequency, TF over GST control)","1.23 fold enrichment (6-mer frequency, TF over GST control)"
CATCTT,"1.26 fold enrichment (6-mer frequency, TF over GST control)","1.28 fold enrichment (6-mer frequency, TF over GST control)","1.23 fold enrichment (6-mer frequency, TF over GST control)","1.03 fold enrichment (6-mer frequency, TF over GST control)","1.25 fold enrichment (6-mer frequency, TF over GST control)","1.17 fold enrichment (6-mer frequency, TF over GST control)","1.18 fold enrichment (6-mer frequency, TF over GST control)","1.25 fold enrichment (6-mer frequency, TF over GST control)"
CCCTAT,"1.22 fold enrichment (6-mer frequency, TF over GST control)","1.44 fold enrichment (6-mer frequency, TF over GST control)","1.34 fold enrichment (6-mer frequency, TF over GST control)","1.31 fold enrichment (6-mer frequency, TF over GST control)","1.3 fold enrichment (6-mer frequency, TF over GST control)","1.43 fold enrichment (6-mer frequency, TF over GST control)","1.34 fold enrichment (6-mer frequency, TF over GST control)","1.28 fold enrichment (6-mer frequency, TF over GST control)"
AACCCC,"1.03 fold enrichment (6-mer frequency, TF over GST control)","1.18 fold enrichment (6-mer frequency, TF over GST control)","1.21 fold enrichment (6-mer frequency, TF over GST control)","1.14 fold enrichment (6-mer frequency, TF over GST control)","1.11 fold enrichment (6-mer frequency, TF over GST control)","1.13 fold enrichment (6-mer frequency, TF over GST control)","1.07 fold enrichment (6-mer frequency, TF over GST control)","1.18 fold enrichment (6-mer frequency, TF over GST control)"
GGTCTC,"2.29 fold enrichment (6-mer frequency, TF over GST control)","2.36 fold enrichment (6-mer frequency, TF over GST control)","2.55 fold enrichment (6-mer frequency, TF over GST control)","1.93 fold enrichment (6-mer frequency, TF over GST control)","2.04 fold enrichment (6-mer frequency, TF over GST control)","2.18 fold enrichment (6-mer frequency, TF over GST control)","2.64 fold enrichment (6-mer frequency, TF over GST control)","1.99 fold enrichment (6-mer frequency, TF over GST control)"
